Laboratory results taken from the supplement of paper PMC3334620.
The full ranking holds about 33,000 sequences; the median of “E-score (-0.5 to 0.5)” is about -0.0034, and the highest 2% start at about 0.25. The entries come from a sample that favours the highest values as a whole.

target: T1, Yap3 (UniProt P38749); test: PBM E-score (8-mer binding enrichment) (E-score (-0.5 to 0.5)); higher = stronger / more preferred TF binding; conditions: protein concentration: 100 nM; construct: GST-full length
T1 sequence: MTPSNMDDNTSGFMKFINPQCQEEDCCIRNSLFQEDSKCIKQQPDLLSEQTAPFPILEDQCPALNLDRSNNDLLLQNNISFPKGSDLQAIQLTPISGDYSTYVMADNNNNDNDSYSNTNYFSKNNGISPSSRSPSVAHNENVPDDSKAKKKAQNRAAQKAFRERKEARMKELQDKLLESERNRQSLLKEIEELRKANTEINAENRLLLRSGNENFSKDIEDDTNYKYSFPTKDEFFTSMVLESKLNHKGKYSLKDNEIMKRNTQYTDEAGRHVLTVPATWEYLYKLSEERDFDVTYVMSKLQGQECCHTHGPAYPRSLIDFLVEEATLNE
Procedure: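 Universal 'all 10-mer' protein binding microarrays (Agilent AMADID 015681) probed with GST-tagged S. cerevisiae TFs (full-length or DBD) made by in vitro transcription/translation (PURExpress), about 100-200 nM. Bound TF was detected with fluorescent anti-GST. Each ungapped 8-mer (which stands for itself and its reverse complement) is scored by the PBM enrichment score (E-score), a modified Wilcoxon-Mann-Whitney statistic from -0.5 to +0.5, computed with the Universal PBM Analysis Suite. Scale: above 0.35 generally sequence-specific binding.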

First: CAGGCAAG
Second: ATACGTAC
The “PBM E-score” value of the first is lower: -0.0287 for the first, 0.0322 for the second.

Compared with ATACGTAG, ATACGTAA is higher in “PBM E-score” value: 0.0583 for the first, 0.266 for the second.

Going from CCTTAGCC to CGCCATCC, the “PBM E-score” value falls from -0.0133 to -0.247.

Compared with CTGTAACA, ATGTAACA is higher in “PBM E-score” value: -0.0647 for the first, 0.256 for the second.

Going from CTGTAATA to ATGTAATG, the “PBM E-score” value rises from 0.113 to 0.151.

Compared with CTGTAAGC, ATGTAATA is higher in “PBM E-score” value: -0.0121 for the first, 0.371 for the second.

Going from ATGTAAGC to ATGTAAGG, the “PBM E-score” value falls from 0.264 to 0.129.

First: GTGTAAGA
Second: CTGTAAGA
The “PBM E-score” value of the first is lower: -0.0287 for the first, -0.0157 for the second.

Going from ATGTAACG to ATGTAAGA, the “PBM E-score” value rises from 0.164 to 0.277.

Going from AGCGTCGA to AACCTAAA, the “PBM E-score” value rises from 0.124 to 0.142.

Compared with ATCCCTGA, CAGCACAC is lower in “PBM E-score” value: -0.0313 for the first, -0.173 for the second.

First: AAGTGTTA
Second: TAGAGCTA
The “PBM E-score” value of the first is higher: 0.112 for the first, -0.0728 for the second.

Going from AATCCTCT to CCAGTTCG, the “PBM E-score” value rises from -0.127 to -0.114.

Compared with AAAATCTA, AGCTACTA is higher in “PBM E-score” value: 0.0549 for the first, 0.0917 for the second.

Compared with CGCTACTC, CGCTACTA is higher in “PBM E-score” value: -0.112 for the first, 0.264 for the second.

Going from ATTTTCTC to CTACTACA, the “PBM E-score” value rises from 0.0752 to 0.225.

First: ATACTACC
Second: ACAATACA
The “PBM E-score” value of the first is lower: 0.0377 for the first, 0.0763 for the second.

Compared with ATAATACA, GAAATACA is lower in “PBM E-score” value: 0.357 for the first, 0.0912 for the second.

First: CTAATACA
Second: ATACTACA
The “PBM E-score” value of the first is lower: 0.25 for the first, 0.28 for the second.

Compared with GTAATACA, ACAATACG is lower in “PBM E-score” value: 0.273 for the first, 0.0668 for the second.

Going from ATAATACG to AGAATACG, the “PBM E-score” value falls from 0.292 to 0.0873.

Compared with ATAATACC, GAAGGCAC is lower in “PBM E-score” value: 0.226 for the first, -0.128 for the second.

Compared with AAGGATTC, GAGTGGAA is higher in “PBM E-score” value: -0.129 for the first, 0.0318 for the second.

Compared with CGATATCC, AAAGAGGC is lower in “PBM E-score” value: 0.146 for the first, -0.0407 for the second.

Going from ATTCCTTG to ACTATATA, the “PBM E-score” value rises from -0.113 to 0.328.

Going from ACCATATC to AGCATATA, the “PBM E-score” value falls from 0.0587 to 0.0558.

First: ACTATATC
Second: CTTATATA
The “PBM E-score” value of the first is lower: 0.227 for the first, 0.315 for the second.

First: GTTATATA
Second: CGCATATA
The “PBM E-score” value of the first is higher: 0.224 for the first, 0.00761 for the second.

Compared with GGCATATA, ACCATATA is higher in “PBM E-score” value: 0.268 for the first, 0.285 for the second.

Going from GCTATATA to CTTATATC, the “PBM E-score” value rises from 0.101 to 0.218.

ACCATATG and ACCTAAAC are the same in “PBM E-score” value: 0.122 for the first, 0.122 for the second.

Compared with GAGGGATC, ACTGGTAA is higher in “PBM E-score” value: -0.253 for the first, 0.184 for the second.

First: CCTAGACC
Second: CGAAGGTA
The “PBM E-score” value of the first is lower: -0.146 for the first, 0.00763 for the second.

First: AGTGCGCG
Second: CCCTGTCC
The “PBM E-score” value of the first is higher: -0.0557 for the first, -0.276 for the second.

Compared with TAGAGCAA, AAACTGCT is lower in “PBM E-score” value: -0.0378 for the first, -0.156 for the second.

First: GACTCTTA
Second: ATTATATG
The “PBM E-score” value of the first is lower: 0.141 for the first, 0.221 for the second.

Compared with ATTATATA, ATTATATC is lower in “PBM E-score” value: 0.3 for the first, 0.16 for the second.

Compared with AATGCCAG, GCGTGGCC is lower in “PBM E-score” value: -0.00344 for the first, -0.3 for the second.

Compared with TGTCGAAA, AAATAAAT is higher in “PBM E-score” value: -0.0162 for the first, 0.241 for the second.

Going from CAATAACA to AAATAGAA, the “PBM E-score” value falls from 0.0825 to 0.0373.

First: GAATAATA
Second: AAATAAGT
The “PBM E-score” value of the first is higher: 0.292 for the first, 0.145 for the second.

Going from AAATAATT to TAATAGAA, the “PBM E-score” value falls from 0.287 to 0.257.

Compared with TAATAACA, GAATAATC is higher in “PBM E-score” value: 0.189 for the first, 0.217 for the second.

Compared with GAATAGAA, GAATAAGA is lower in “PBM E-score” value: 0.125 for the first, 0.109 for the second.

Compared with GAATAACA, TAACACTA is lower in “PBM E-score” value: 0.308 for the first, 0.245 for the second.

Going from ACGCGTTA to GGCTCTGA, the “PBM E-score” value falls from 0.0763 to -0.03.

First: CAGAGTTA
Second: ACACCATA
The “PBM E-score” value of the first is lower: -0.0557 for the first, 0.164 for the second.

Compared with GCGCACCA, TAATAAAA is higher in “PBM E-score” value: -0.0312 for the first, 0.324 for the second.

Compared with AAATAATG, TAATAATA is higher in “PBM E-score” value: 0.24 for the first, 0.373 for the second.

Going from TAATAAGA to AAATAAAA, the “PBM E-score” value rises from 0.136 to 0.224.

First: GATTAGAA
Second: CAATAATA
The “PBM E-score” value of the first is lower: 0.0967 for the first, 0.237 for the second.

First: AAATAATA
Second: AAATAATC
The “PBM E-score” value of the first is higher: 0.307 for the first, 0.0637 for the second.

Compared with TATTAGAA, CATTAGAA is lower in “PBM E-score” value: 0.287 for the first, 0.123 for the second.

First: GAATAAAA
Second: AAATGAGT
The “PBM E-score” value of the first is lower: 0.178 for the first, 0.23 for the second.

Compared with ACATCCAT, TGGCCACA is lower in “PBM E-score” value: 0.0624 for the first, -0.0477 for the second.

Compared with GCCTATGA, GGTCCCAA is lower in “PBM E-score” value: -0.134 for the first, -0.151 for the second.
